Drawing on PubChem BioAssay AID772 (SRMLSC, 2007), this text covers growth inhibition and condensed nuclei for ten molecules.

Among all 3,300 compounds or so, about 20 (0.6%) were called active.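 How the source made its calls: active means growth inhibition above 90%, meaning viable cell count cut by more than 90% versus vehicle controls; inactive means growth inhibition below 90%.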 What follows is part of a selection rich in actives, with near analogues and random picks from the rest.

This experiment is described as follows: HT29 colon tumor cell growth inhibition, primary screen, imaging, high content imaging, 72 h, CellTiter-Glo (AID 772).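 On condensed nuclei: condensed means nuclear area below control median minus 1.5 SD.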 The following applies: HCS imaging cell count, at 10 µM, stronger effect = higher value; for condensed nuclei: measured here: percent cells with condensed nuclei. (ATP-based viability assays read luminescence as a measure of living cells.)
Where [1] appears, read: measured here: ATP CellTiter-Glo viability.

With `CCN(CC)CCCNC(=O)c1c(O)c2ccccc2n(Cc2ccccc2)c1=O`, the growth inhibition is 84.5% (inactive) and the condensed nuclei amounted to 16%. The growth inhibition under setting [1] was found to be 95.7%.

On to `CCCCn1c(O)c(C=NCCN2CCCCC2)c(=O)[nH]c1=O`, for which the growth inhibition was 4.76% (inactive) and the condensed nuclei came out at 0.91%. Moreover, the growth inhibition under setting [1] is -24.2%.

Regarding `COCCOC(=O)c1c(N)n(Cc2ccco2)c2nc3ccccc3nc12`, the growth inhibition is -33.9% (inactive) and the condensed nuclei was 3.83%. Also, the growth inhibition under setting [1] is -49.5%.

As to `CCCCOCCCn1c(N)c(C(=O)OCCOC)c2nc3ccccc3nc21`, the growth inhibition was 95.3% (active) and the condensed nuclei was determined as 17.2%. Moreover, the growth inhibition under setting [1] came to 57.5%.

Take `CCCCOCCCn1c(N)c(C(=O)OC(C)COC)c2nc3ccccc3nc21` (stereo not given): the growth inhibition was 91.4% (active) and the condensed nuclei turned out to be 11%. Besides, the growth inhibition under setting [1] worked out at 77.2%.

As to `CC(C)OC(=O)c1c(N)n(Cc2ccco2)c2nc3ccccc3nc12`, the growth inhibition is 31.4% (inactive) and the condensed nuclei stood at 3.52%. Further, the growth inhibition under setting [1] stood at -17.3%.

With `CC(C)(C)OC(=O)c1c(N)n(Cc2ccco2)c2nc3ccccc3nc12`, the growth inhibition is 44.5% (inactive) and the condensed nuclei came to 4.1%. In addition, under setting [1], the growth inhibition worked out at 20.9%.

On to `Clc1ccc(CSC(Cn2ccnc2)c2ccc(Cl)cc2Cl)cc1` (stereo not given), for which the growth inhibition is 57.5% (inactive) and the condensed nuclei came out at 13.6%. Also, the growth inhibition under setting [1] came out at 71.7%.

On to `COCC(C)OC(=O)c1c(N)n(Cc2ccco2)c2nc3ccccc3nc12` (stereo not given), for which the growth inhibition is 44.2% (inactive) and the condensed nuclei stood at 1.26%. In addition, the growth inhibition under setting [1] was 19.7%.

With `COc1ccc(C2SCC(=O)Nc3c2c(=O)[nH]n3C2CCCCC2)cc1` (stereo not given), the growth inhibition is 1.43% (inactive) and the condensed nuclei is 12.4%. Under setting [1], the growth inhibition is -9.94%.
